The text below walks through data of PubChem BioAssay (NCATS).

Inconclusive results are not listed. Entries that show only a call come without a potency. The source made the active and inactive calls. The call rests on the fitted dose curve; in most records, active means well fitted inhibition curve with a large enough effect; inconclusive means small, poorly fitted or top-dose-only effect; inactive means flat fitted curve, though single readings scatter.
Further: nearly all actives have a fitted effect of over 65% in size.

Glutathione peroxidase 1 (Homo sapiens), sequence (P07203 whole entry, looked up): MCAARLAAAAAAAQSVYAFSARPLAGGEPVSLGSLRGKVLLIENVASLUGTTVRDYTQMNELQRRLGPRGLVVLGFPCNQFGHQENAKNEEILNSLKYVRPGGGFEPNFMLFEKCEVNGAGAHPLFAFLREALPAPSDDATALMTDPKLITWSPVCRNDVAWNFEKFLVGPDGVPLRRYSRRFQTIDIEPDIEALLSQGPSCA

The target in one experiment is Glutathione peroxidase 1 (Homo sapiens) (UniProt P07203). As to the kind of experiment: Primary qHTS Assay for Inhibitors of Recombinant Selenoprotein Glutathione Peroxidase 1 (GPX1) (AID 1845191). Particulars: recombinant GPX1, GR-coupled NADPH fluorescence, 15 min; series mostly up to 48.8 µM. Summed up:
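GPX1 10 nM, GR 100 nM, GSH 1 mM, NADPH 0.5 mM, CHP 0.5 mM (final). 30-min cpd preincubation, RT. Ex340/Em450 read t=0, t=15 min.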
A general note: In qHTS, concentration-response curves come from the screen itself.
Take `O=C(O)c1cccnc1`: the Potency result was “inactive”.
Same read-out and setting: with `CCN(CC)CC#CCOC(=O)C(O)(c1ccccc1)C1CCCCC1` (stereo unspecified) the entry was “inactive”; with `NNC(=O)c1ccncc1`, “inactive”; with `CC1=C(C(=O)O)N2C(=O)[C@@H](NC(=O)C(N)c3ccccc3)[C@H]2SC1` (stereo partly specified), “inactive”.
Regarding `CCN1CCCC1CNC(=O)c1cc(S(N)(=O)=O)ccc1OC` (stereo unspecified), the Potency entry is “inactive”.
On to `COc1ccc2cc3[n+](cc2c1OC)CCc1cc2c(cc1-3)OCO2`, for which the Potency entry is “inactive”.
Take `CN1CCN(c2c(F)cc3c(=O)c(C(=O)O)cn(CCF)c3c2F)CC1`: the Potency result was “inactive”.
`Cc1noc(NS(=O)(=O)c2ccc(N)cc2)c1C`: the Potency entry was “inactive”.
For the compound `O[C@@H](CNC[C@H](O)[C@H]1CCc2cc(F)ccc2O1)[C@@H]1CCc2cc(F)ccc2O1`, the Potency entry was “inactive”.
Same read-out and setting: under `CNS(=O)(=O)CCc1ccc2[nH]cc(C3CCN(C)CC3)c2c1` stands “inactive”; under `O=S(=O)(O)CCS`, “inactive”.

The target in a further experiment is Phospholipid hydroperoxide glutathione peroxidase GPX4 (Homo sapiens) (UniProt P36969). As to the kind of experiment: Primary qHTS Assay for Inhibitors of Recombinant Selenoprotein Glutathione Peroxidase 4 (GPX4) (AID 1845192). The note with it: recombinant GPX4, GR-coupled NADPH fluorescence, 15 min; series mostly up to 50 µM. Summed up: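 qHTS, GR-coupled: GPX4 200 nM + cpd 30 min RT → GSH 1 mM, NADPH 0.5 mM, GR 100 nM → CHP 0.5 mM start; fluor 340/450 at t0 and t15 min; no-enzyme wells as control.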
Phospholipid hydroperoxide glutathione peroxidase GPX4 (Homo sapiens), sequence (P36969 whole entry, looked up): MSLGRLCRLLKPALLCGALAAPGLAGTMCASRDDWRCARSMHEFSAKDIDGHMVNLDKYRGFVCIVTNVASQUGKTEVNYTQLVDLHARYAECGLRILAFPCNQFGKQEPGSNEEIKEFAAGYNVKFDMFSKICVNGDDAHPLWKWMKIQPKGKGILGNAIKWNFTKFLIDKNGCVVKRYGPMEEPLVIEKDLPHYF
With `Nc1nc(=S)c2[nH]cnc2[nH]1`, the Potency entry was “inactive”.
Consider `NC(=O)c1cccc(N)c1`, for which the Potency result is “inactive”.
On the same count and under the same terms, with `COc1cc2ncnc(Nc3cccc(Cl)c3)c2cc1OC` the entry was “inactive”; with `NC(=O)c1ccc2[nH]ccc2c1`, “inactive”; with `CCn1cc(C(=O)O)c(=O)c2cc(F)c(N3CCN(C)CC3)cc21`, “inactive”.
For `O=C(O)CSCC(=O)NC1CCSC1=O` (stereo unspecified), the Potency entry is “inactive”.
On to `Cc1cccc(Nc2ccncc2S(=O)(=O)NC(=O)NC(C)C)c1`, for which the Potency entry is “inactive”.
As for `COc1c(N2CCNC(C)C2)c(F)cc2c(=O)c(C(=O)O)cn(C3CC3)c12` (stereo unspecified), the Potency entry was “inactive”.
Take `COC(c1ccccc1)(c1ccccc1)[C@H](Oc1nc(C)cc(C)n1)C(=O)O`: the Potency entry was “inactive”.
For the compound `Cn1nnc2c(C(N)=O)ncn2c1=O`, the Potency result is “inactive”.
On to `CC(C)C[C@H](NC(=O)[C@H](CCc1ccccc1)NC(=O)CN1CCOCC1)C(=O)N[C@@H](Cc1ccccc1)C(=O)N[C@@H](CC(C)C)C(=O)[C@@]1(C)CO1`, for which the Potency entry is “inactive”.
For the compound `CC1CC2C3CCC4=CC(=O)C=C[C@]4(C)[C@@]3(F)[C@@H](O)C[C@]2(C)[C@@]1(O)C(=O)CO` (stereo partly specified), the Potency entry was “inactive”.
Regarding `CCCCS(=N)(=O)CCC(N)C(=O)O` (stereo unspecified), the Potency result is “inactive”.
Same read-out and setting: under `C[C@]12C=CC(=O)C=C1CC[C@@H]1[C@@H]2C(=O)C[C@@]2(C)[C@H]1CC[C@]2(O)C(=O)CO` stands “inactive”; under `Cc1ccc(S(=O)(=O)N[C@@H](Cc2ccccc2)C(=O)CCl)cc1`, “inactive”; under `COc1cc(NS(=O)(=O)c2ccc(N)cc2)nc(OC)n1`, “inactive”.
`Cc1ccnc2c1NC(=O)c1cccnc1N2C1CC1`: the Potency result was “inactive”.
With `CCN(CC)CCn1c(=O)c(Cc2ccc(OC)cc2)nc2ccccc21`, the Potency entry was “inactive”.
On the same count and under the same terms, under `CC(C)NCC(O)c1ccc(NS(C)(=O)=O)cc1` (stereo unspecified) stands “inactive”; under `OCc1ccc(-c2nn(Cc3ccccc3)c3ccccc23)o1`, “inactive”; under `C[C@@H]1C[C@H]2[C@@H]3CCC4=CC(=O)C=C[C@]4(C)[C@@]3(Cl)[C@@H](O)C[C@]2(C)[C@@]1(OC(=O)c1ccco1)C(=O)CCl`, “inactive”.
Regarding `Nc1nc(N)c2nc(CNc3ccc(C(=O)NC(CCC(=O)O)C(=O)O)cc3)cnc2n1` (stereo unspecified), the Potency entry was “inactive”.
Turning to `CCOc1cc(N)c(Cl)cc1C(=O)NCC1CN(Cc2ccc(F)cc2)CCO1` (stereo unspecified), the Potency entry is “inactive”.
Turning to `O=C(O)C1CCCN(CCC=C(c2ccccc2)c2ccccc2)C1` (stereo unspecified), the Potency entry is “inactive”.
On to `O=C(O)c1cccnc1`, for which the Potency entry is “inactive”.
With `CCN(CC)CC#CCOC(=O)C(O)(c1ccccc1)C1CCCCC1` (stereo unspecified), the Potency entry is “inactive”.
Take `NNC(=O)c1ccncc1`: the Potency entry was “inactive”.
As for `CC1=C(C(=O)O)N2C(=O)[C@@H](NC(=O)C(N)c3ccccc3)[C@H]2SC1` (stereo partly specified), the Potency result was “inactive”.
With `CCN1CCCC1CNC(=O)c1cc(S(N)(=O)=O)ccc1OC` (stereo unspecified), the Potency entry was “inactive”.
`COc1ccc2cc3[n+](cc2c1OC)CCc1cc2c(cc1-3)OCO2`: the Potency result is “inactive”.
Take `CN1CCN(c2c(F)cc3c(=O)c(C(=O)O)cn(CCF)c3c2F)CC1`: the Potency result is “inactive”.
In the case of `Cc1noc(NS(=O)(=O)c2ccc(N)cc2)c1C`, the Potency result was “inactive”.
Same read-out and setting: under `O[C@@H](CNC[C@H](O)[C@H]1CCc2cc(F)ccc2O1)[C@@H]1CCc2cc(F)ccc2O1` stands “inactive”; under `CNS(=O)(=O)CCc1ccc2[nH]cc(C3CCN(C)CC3)c2c1`, “inactive”.
On to `O=S(=O)(O)CCS`, for which the Potency entry was “inactive”.
